According to PubChem BioAssay AID2315 (National Center for Advancing Translational Sciences (NCATS), 2010):
About 27,000 (9.3%) of roughly 290,000 compounds were called active. The full list was thinned out, with actives kept by preference. Values without a mark were called inactive. Rule as the data show it: active = inhibition mostly above about 28% (no sharp cut-off); inactive = mostly below about 43%.

Assay: A qHTS for Small Molecule Inhibitors of Shiga Toxin; also: 0% is about no effect
Details: Vero cells, Shiga toxin protein synthesis inhibition reporter; at 38.7 µM, stronger effect = higher value

| SMILES | inhibition |
| --- | --- |
| CCc1cc(=O)oc2c(C)c(OCC(=O)N3CC[C@@]4(O)CCCC[C@H]4C3)ccc12 | -4.55% |
| COc1cccc(C(O)c2nc3ccccc3n2C)c1 (stereo not drawn) | -5.57% |
| COc1ccc(NC(=O)c2cccc3c2C(=O)N(CC2CCCO2)C3)cc1OC (stereo not drawn) | 3.68% |
| COc1ccc(-n2cnnc2SCC(=O)Nc2cccc(S(N)(=O)=O)c2)cc1 | -21.7% |
| Cc1[nH]c(C)c(S(=O)(=O)N2CCN(c3cccc(C(F)(F)F)c3)CC2)c1C(=O)N1CCCCC1 | -4.18% |
| O=C(Nc1ccccc1C(=O)O)c1ccc(N2C(=O)C3CC=CCC3C2=O)cc1 (stereo not drawn) | 21.8% |
| CCOc1ccc(C(=O)CCN2CCOCC2)cc1 | -2.09% |
| CC(=O)N(Cc1cc(=O)[nH]c2ccccc12)c1ccc(C)cc1C | -8.12% |
| Cc1cccc2c1N(CCOc1ccccc1)C(=O)C2=O | -13.4% |
| Cc1c(C(C)(C)O)[nH]c2ccc(C#N)cc12 | 7.17% |
| COc1ccc2[nH]c3nc(SCC(=O)NC4CC4)nnc3c2c1 | -7.63% |
| COc1ccc(NC(=O)CCCNC(=O)Cn2cnc3sc4c(c3c2=O)CCCC4)cc1OC | -15.7% |
| O=C(CN1CCCC1)Nc1sc2c(c1C(=O)Nc1ccccc1)CCCC2 | -10.4% |
| O=C(NCc1ccc(F)cc1)C1CCN(C(=O)Nc2ccc(F)cc2)CC1 | -9.53% |
| CC(Cc1cccs1)NC(=O)c1cccc(Cl)c1 (stereo not drawn) | 62% (active) |
| CC(C)NC(=O)c1ccc(Cl)cc1Cl | 8.65% |
| CCn1c2ccccc2c2cc(NC(=O)CNC)ccc21 | -4.7% |
| COc1ccc(C(C(=O)NC2CCCCC2)N(C(=O)c2snc(C(N)=O)c2N)c2ccccc2OC)cc1 (stereo not drawn) | -17.5% |
| CS(=O)(=O)N(CC(=O)N1CCCCCC1)c1cccc(Cl)c1Cl | -8.4% |
| COc1ccc(-c2cc(C(F)(F)F)nc(SCCC(=O)NCc3ccco3)n2)cc1 | 25.3% (active) |
| O=C(O)c1ccc(S(=O)(=O)N2CCC(Cc3ccccc3)CC2)cc1 | -10.1% |
| CCC(=O)N1CCc2cc(S(=O)(=O)CCC(=O)N3CCN(c4ccccc4F)CC3)ccc21 | 0.463% |
| COc1ccc(/C(C)=N/NC(=O)c2ccc3nc[nH]c3c2)cc1 | -11.9% |
| CN(CC(=O)Nc1ccccc1F)CC(=O)Nc1ccccc1Br | 13% |

| SMILES | inhibition |
| --- | --- |
| O=C(NC1CC1)C(Cc1ccccc1)NS(=O)(=O)c1ccccc1F (stereo not drawn) | -4.61% |
| COc1ccc(N2CCN(S(=O)(=O)c3ccc4c(c3)NC(=O)C(C)C(=O)N4)CC2)cc1 (stereo not drawn) | -6.85% |
| CCc1ccc2[nH]c(=O)c(Cc3ccccc3)c(O)c2c1 | -8.55% |
| COc1ccc(Cl)cc1NS(=O)(=O)c1cccc(C(=O)NCC2CCCO2)c1 (stereo not drawn) | -3.5% |
| O=c1c2c(nc3nc[nH]n13)CCC2 | 11.8% |
| CCCC(C(=O)NC1CCCC1)N(C(=O)Cn1nnc(-c2ccc(C)o2)n1)c1cccc(O)c1 (stereo not drawn) | -4.05% |
| c1csc(-c2nc(-c3ccncc3)no2)c1 | 58.2% (active) |
| CC(=O)c1nn(-c2cccc(Br)c2)cc1C(=O)c1cccc2ccccc12 | -19.7% |
| CCCc1nnc(SCC(=O)N2C(C)CCCC2C)n1CC (stereo not drawn) | 3.99% |
| O=C(CN(C(=O)c1nsc(Cl)c1Cl)c1cccc(F)c1)NC1CCCC1 | -1.89% |
| O=C(NCCCNc1ccc([N+](=O)[O-])cc1Cl)c1ccccc1F | -2.91% |
| O=C1CN(C(=O)c2cc(F)cc(F)c2)c2ccccc2N1 | -2.51% |
| COc1ccccc1OCC(=O)OCn1c(SC)nnc(C)c1=O | 5.34% |
| C=CCn1c(SCc2ccccc2)nc2c1c(=O)[nH]c(=O)n2C | -10.2% |
| COc1ccc(C(=O)NCCCN2CCOCC2)cc1Br | -13.5% |
| O=C(Nc1ccccc1C(=O)NCC1CCCO1)c1ccccc1F (stereo not drawn) | 17.2% |
| CCOC(=O)c1ccc(NC(=O)c2cccnc2)cc1 | 53.7% (active) |
| CC(C)CNC(=O)C(=O)NCC(c1ccc2c(c1)OCO2)N1CCOCC1 (stereo not drawn) | -7.49% |
| O=C(N/N=C\c1cc(Br)c(Br)o1)C1COc2ccccc2O1 (stereo not drawn) | 10.7% |
| Cc1ccc(CNC(=O)C2CCN(S(=O)(=O)c3ccc4nc5c(c(C(=O)O)c4c3)CC(C)CC5)CC2)cc1 (stereo not drawn) | 19.6% |
| COC(=O)c1c(NC(=O)C2CC(C)=C(C)CC2C(=O)O)sc2c1CCCCC2 (stereo not drawn) | -7.33% |
| O=C(N/N=C\c1cc2c(cc1Cl)OCO2)c1ccc(Br)s1 | -3.59% |
| CCOC(=O)C1CN(S(=O)(=O)c2ccc(OC)cc2)c2cc(Cl)ccc2O1 (stereo not drawn) | -12.8% |
| O=C(N/N=C/c1cccnc1)c1cc2ccccc2cc1O | 87.2% (active) |

| SMILES | inhibition |
| --- | --- |
| COc1cccc(CNC(=O)Cn2c(=O)oc3cc(S(=O)(=O)N4CCCCC4)ccc32)c1 | -6.29% |
| CCCn1c(CCNc2nc(-c3ccc(OC)cc3)cs2)nc2ccccc21 | 20.9% |
| CCOCCCn1c(SCC(=O)Nc2cc(OC)ccc2OC)nc2ccccc2c1=O | -1.05% |
| O=S(=O)(c1ccccc1)N(Cc1cccc(F)c1)c1ccccc1 | -4.98% |
| Cc1ccc(NC(=O)COC(=O)C2C3CC4OC(=O)C2C4C3)cc1Cl (stereo not drawn) | 17.4% |
| N#CC(=C1SC=CS1)c1nc(-c2ccccc2)cs1 | 79.5% (active) |
| COc1ccc(NC(=O)N2CCC3(CC2)OCCO3)c(OC)c1 | 13.6% |
| Cc1ccc(SCC(=O)Nc2ccc3c(c2)OCCO3)cc1 | 77.1% (active) |
| Cc1cc(C(=O)COC(=O)C2CC2)c(C)n1-c1ccc(F)cc1 | 52.6% (active) |
| COCCn1c(=NC(=O)c2ccccc2[N+](=O)[O-])sc2cc(S(C)(=O)=O)ccc21 | 21.4% (active) |
| COc1cccc(CNS(=O)(=O)c2csc(C(N)=O)c2)c1 | 9.09% |
| Cc1ccc(OCCCn2c(=O)oc3ccccc32)cc1 | 52.4% (active) |
| Cc1ccc(C(=O)N(CC(=O)NC2CCCC2)c2ccc(F)cc2)s1 | -7.38% |
| CCOc1ccccc1NS(=O)(=O)c1cc2c3c(c1)C(C)C(=O)N3CCC2 (stereo not drawn) | -4.9% |
| O=C(CNC(=O)c1ccc(F)cc1)c1ccccc1 | 90.2% (active) |
| O=C(N/N=C/c1c(Cl)[nH]c2ccccc12)c1sc2ccccc2c1Cl | -0.233% |
| Cn1c(SCC(=O)N2CCCCC2)nc2c(c1=O)SCC2 | -17.3% |
| COc1ccccc1NC(=O)c1ccc(C)s1 | 73.7% (active) |
| CC(=O)N1CCSc2ccc(S(=O)(=O)N3CCC(C)CC3)cc21 | -12.1% |
| O=C(NC(=S)Nc1ncccn1)c1ccccc1Br | 9.32% |
| CC(=O)Nc1ccc(S(=O)(=O)N(C)c2nc3ccccc3nc2Cl)cc1 | 21.4% |
| CC(=O)c1ccc(N2Cc3ccccc3C2)cc1 | 79.3% (active) |
| CN(C(=O)c1ccccn1)c1nnc(-c2ccccn2)s1 | 115% (active) |
| Cc1cccc(C)c1OCC(=O)NC(Cc1c[nH]c2ccccc12)C(=O)O (stereo not drawn) | -4.32% |

| SMILES | inhibition |
| --- | --- |
| CC(C)C[C@H](NC(=O)C1CCC(CNC(=O)[C@@H]2CCCN2C(=O)OC(C)(C)C)CC1)C(=O)O (stereo partly drawn) | -6.01% |
| COc1ccc(CCNC(=O)c2cnc(Cl)c(Cl)c2)cc1 | -1.83% |
| CCOc1ccc(NC(=O)CCC(=O)NNC(=O)NC2CCCCC2)cc1 | -9.72% |
| O=C(NCc1ccccc1)C(=O)NCC1OCCN1S(=O)(=O)c1ccc(Br)cc1 (stereo not drawn) | 3.85% |
| CC1CCC(NC(=O)c2ccc(N3CCCC3=O)cc2)CC1 (stereo not drawn) | 56.6% (active) |
| Cc1ccc(O)c(NC(=O)c2cc(-c3ccco3)on2)c1 | 81.4% (active) |
| Cc1c(C(=O)NC(=S)NCc2cccnc2)oc2ccccc12 | -22.1% |
| CC(C)NS(=O)(=O)c1ccc(OCC(=O)NC2CCCCCC2)cc1 | -16.9% |
| c1n[nH]c(NCc2ccc3c(c2)OCO3)n1 | -23.7% |
| Cc1ccc(/C=N/NC(=S)NC2CCCCC2)o1 | 72.6% (active) |
| COc1cccc(N(CC(=O)Nc2cccc(N(C)S(C)(=O)=O)c2)S(C)(=O)=O)c1 | -9.96% |
| O=S(=O)(NC1CCCCC1N1CCN(c2ccccc2F)CC1)c1ccccc1 (stereo not drawn) | -13.8% |
| Cc1ccc(/C=N/NC(=O)Cn2nc(C)c(Br)c2C)o1 | -6.63% |
| Cc1n[nH]c(=O)n1-c1ccc(C(C)C)cc1 | -1.39% |
| Cc1ccc(Cn2c(C)c3cnn(CC(=O)NCc4ccccn4)c(=O)c3c2C)cc1 | -6.49% |
| Oc1cccc(/C=N/Nc2ccc(Cl)nn2)c1O | 60.3% (active) |
| CCOC(=O)C1CCN(C(=O)COc2cc(C)c(Br)c(C)c2)CC1 | 2.84% |
| CCc1nn(CCCC(=O)Nc2ccc(C)cc2C)c(=O)c2cc3occc3n12 | -5.79% |
| O=C(NC(=S)N1CCCCC1c1cccnc1)c1ccccc1 (stereo not drawn) | 3.14% |
| Cc1ccc(CSc2nc(-c3ccccc3)c(C#N)c(=O)[nH]2)cc1 | 22.6% |
| COc1ccc(C/C(C)=N/NC(=O)c2ccncc2)cc1 | 13.5% |
